Results taken from PubChem BioAssay (NCI).
The panel holds about 83,000 compounds, 20% with a hit somewhere; the sample as a whole holds those more often.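 Negative percent growth values reflect cell death: -40 means 40% of the cells present at the start died, and -100 means all died.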 Activity calls are given as the source filed them. Rule for the calls: active = growth percent below 10; inactive = the rest.

Assays:
Assay in all cases: NCI-60 one-dose screen, 48 h (100 = growth as untreated, 0 = no growth, -100 = all killed)
Conditions in all cases: 10 µM unless noted
[1] = system: SR leukemia
[2] = system: RPMI-8226 leukemia
[3] = system: OVCAR-8 ovarian
[4] = system: OVCAR-5 ovarian
[5] = system: OVCAR-4 ovarian
[6] = system: SK-OV-3 ovarian
[7] = system: IGROV1 ovarian
[8] = system: HS 578T breast
[9] = system: NCI/ADR-RES ovarian
[10] = system: OVCAR-3 ovarian

Measured: growth

O=C(Cn1c2c(c3ccccc31)CCCC2)Nc1ccc(-c2nc3ccccc3s2)cc1
inactive: [1] 88.8% | [2] 116% | [3] 107% | [4] 99.5% | [5] 104% | [6] 114% | [7] 83.8% | [8] 112% | [9] 109%

O=C1C(Cl)=C(Nc2ccc(O)cc2)C(=O)N1Cc1ccc(Cl)cc1
inactive: [2] 26.1% | [3] 65% | [4] 85.3% | [5] 77.5% | [6] 88.1% | [7] 30.5% | [10] 40.8% | [8] 78.6% | [9] 81.3%
active: [1] 5.96%

O=C1/C(=C/c2ccc(-c3ccc(Br)cc3)o2)SC(=S)N1CCc1ccc(O)cc1
inactive: [1] 19.2% | [2] 75.7% | [4] 86% | [5] 38.3% | [6] 76.2% | [7] 45.2% | [10] 44.3% | [8] 59.7% | [9] 81.7%
active: [3] 4.49%

CCOC(=O)c1c(NC(=O)c2ccc(C(C)C)cc2)sc2c(CN(C)C)c(O)ccc12
inactive: [3] 89.1% | [4] 64.1% | [5] 87.2% | [6] 99.2% | [7] 72.5% | [8] 86.2% | [9] 72.6%
active: [1] -21.5% | [2] -20%

Cc1cccc(N2CCN(CC(O)COc3ccc(Cl)cc3)CC2)c1 (stereo not given)
inactive: [1] 79.7% | [2] 77.6% | [3] 98.8% | [4] 116% | [5] 115% | [7] 92.7% | [10] 111% | [8] 115% | [9] 105%
active: [6] -100%

O=C(Nc1cccnc1Nc1ccc(F)cc1)c1cn(Cc2cccc(Oc3ccccc3)c2)nn1
inactive: [1] 23.4% | [2] 78.9% | [3] 81.4% | [4] 115% | [5] 86.5% | [6] 87.4% | [7] 91.2% | [8] 69.3% | [9] 37.8%

CN([O-])c1nc(N(C)[O-])nc(N2CCOCC2)n1.CN([O-])c1nc(N(C)[OH2+])nc(N2CCOCC2)n1.[Fe+3]
inactive: [1] 67.3% [100 µM] | [2] 81% [100 µM] | [3] 85.6% [100 µM] | [4] 110% [100 µM] | [5] 120% [100 µM] | [6] 110% [100 µM] | [7] 112% [100 µM] | [10] 60% [100 µM] | [8] 98.2% [100 µM] | [9] 104% [100 µM]

CN(C)CCCC1(c2ccc(F)cc2)OCc2cc(-c3cncc4ccccc34)ccc21 (stereo not given)
active: [1] -3.26%
inactive: [2] 35.3% | [3] 62.7% | [4] 70.5% | [5] 43.9% | [6] 59.6% | [7] 22.1% | [10] 47% | [8] 27.5% | [9] 67%

COc1ccc(C(c2cc(OC)c(OC)c(OC)c2)N2CCN(c3ccccc3)CC2)cc1 (stereo not given)
inactive: [1] 33.2% | [2] 89.3% | [3] 99.1% | [4] 102% | [5] 89.9% | [6] 78.5% | [7] 72.7% | [10] 90.1% | [8] 101% | [9] 85.9%

COc1ccc(C(=O)Nc2ncc(Cc3ccc(F)cc3)s2)cc1
inactive: [1] 11.1% | [2] 15.9% | [3] 27.6% | [4] 29.6% | [5] 48.9% | [6] 44.6% | [7] 18.3% | [8] 31.7%
active: [10] -22.2% | [9] 7.08%

CC(=O)Nc1nc2ccc(NS(=O)(=O)c3cccc4c(N(C)C)cccc34)cc2[nH]1
inactive: [1] 24.8% | [2] 43.3% | [3] 85.4% | [4] 84.4% | [5] 76.9% | [6] 88.1% | [7] 51.5% | [10] 41.1% | [8] 52.3% | [9] 97.7%

CCN(CC)c1nc(SCc2ccccc2Cl)ncc1C
inactive: [1] 95.6% | [2] 93.5% | [3] 104% | [4] 119% | [5] 101% | [6] 113% | [7] 109% | [8] 124% | [9] 92.2%

COc1ccc(/C=C2\COc3ccc(O)c(O)c3C2=O)cc1
inactive: [1] 21.6% | [5] 48.4% | [6] 63.5% | [10] 11.1% | [8] 19.5%
active: [2] 4.17% | [3] 7.39% | [4] -12.3% | [7] 1.03% | [9] 6.53%

CCOC(=O)CSc1ncnc2c1c(-c1ccccc1)c(-c1ccccc1)n2-c1ccc(C)cc1
inactive: [1] 80.4% | [2] 37.8% | [3] 54.5% | [4] 93.8% | [5] 80.4% | [6] 56% | [7] 79.9% | [8] 81.7% | [9] 98.4%
